Data reported in PubChem BioAssay.
Active and inactive are the calls of the source.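 Rule for the calls: active = compounds killing one labelled cell type while sparing the other, by normalised counts and ratio limits, not self-fluorescent; inactive = the rest.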

Assay: EMT-state selective cytotoxicity in co-culture – imaging, PC-3E GFP, TEM4-18 mCherry, primary screen (AID 1345086);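 note: cells exposed to compound for 72 h before imaging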;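 for red/green cell ratio (normalised): normalised mesenchymal count divided by normalised epithelial count so high means epithelial killing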
Settings: PC-3E GFP / TEM4-18 mCherry co-culture, imaging cell counts, at 1 µM; for red/green cell ratio (normalised): actives lie on both sides, counts scaled to control wells, 1 = unselective
[1] = measured here: epithelial PC-3E GFP cell survival
[2] = measured here: mesenchymal TEM4-18 mCherry cell survival

SMILES	red/green cell ratio (normalised)	normalised cell number [1]	normalised cell number [2]
C[C@H]1C[C@H]2O[C@@H]2/C=C\C=C\C(=O)Cc2c(Cl)c(O)cc(O)c2C(=O)O1	0.97 (inactive)	0.89	0.87
CCCc1ccc(C(=O)O)nc1	0.84 (inactive)	1.18	0.99
Cc1ccc(S[C@H]2OC(CO)C(O)[C@@H]3OC(=O)N[C@H]23)cc1 (stereo not given in full)	0.98 (inactive)	1.01	0.99
CC(CCOc1ccc(C(=O)O)cc1)C(=O)O (stereo not given)	1.1 (inactive)	1.03	1.14
COc1cc(/C=C/C(=O)O)cc(OC)c1O	1.1 (inactive)	1.09	1.2
CC(=O)NC1[C@@H](O)C2OC(c3ccccc3)OCC2O[C@H]1Sc1ccccc1 (stereo not given in full)	1.03 (inactive)	1.06	1.09
COC(=O)C[C@H]1C(C)(C)C(=O)[C@@H]2CC3=C4CC(=O)O[C@@H](c5ccoc5)[C@]4(C)CCC3C1(C)C2=O (stereo not given in full)	1.01 (inactive)	0.78	0.78
CC1COc2c(N)c(F)cc3c(=O)c(C(=O)O)cn1c23 (stereo not given)	0.95 (inactive)	1.07	1.01
CO/N=C(/C(=O)NC1C(=O)N2C(C(=O)O)=C(C[N+]3(C)CCCC3)CSC12)c1csc(N)n1 (stereo not given)	1.01 (inactive)	1.21	1.22
C[C@@H]1CCC2[C@](C)(CO)[C@@H](O)CC[C@]2(C)[C@@]12CC[C@@](CO)(CCO)O2 (stereo not given in full)	0.93 (inactive)	1.01	0.94
C=C1OC(=O)C23C1OC(CC(O)C2O)C3C (stereo not given)	0.9 (inactive)	1.26	1.14
CC1(C)S[C@@H]2[C@H](NC(=O)C(N)c3ccc(O)cc3)C(=O)N2[C@H]1C(=O)O (stereo not given in full)	0.84 (inactive)	1.22	1.02
CO/N=C1/C[C@]2(C[C@@H]3C[C@@H](C/C=C(\C)C[C@@H](C)/C=C/C=C4\COC5[C@H](O)C(C)=C[C@@H](C(=O)O3)[C@]45O)O2)O[C@H](/C(C)=C/C(C)C)[C@H]1C (stereo not given in full)	1.32 (inactive)	1	1.32
COC1=N[C@@](OC)(C(C)C)C(=O)N[C@@]1(O)[C@H](O)c1ccccc1	0.8 (inactive)	1.21	0.96
CC12CCC3C(CC3(C)C)C3(C1)OC(=O)CC(C(=O)O)C3CC2 (stereo not given)	0.86 (inactive)	1.03	0.88
CC[C@H](C)/C=C/C1=CC2=C(Cl)C(=O)[C@@]3(C)OC(=O)C(C(=O)[C@@H](C)[C@@H](C)O)=C3C2=CO1	0.99 (inactive)	0.92	0.91
O=C(O)c1c(Cl)nc(Cl)c2ccccc12	1.02 (inactive)	0.97	0.99
COC(=O)C1O[C@H](O[Si](C)(C)C(C)(C)C)[C@@H](O)[C@@H](OC(=O)c2ccccc2)C1OC(=O)c1ccccc1 (stereo not given in full)	0.98 (inactive)	1.18	1.15
CC(C)(c1ccc(O)cc1)c1ccc(O)cc1	0.93 (inactive)	1.17	1.09
Cc1cc2c(CO)cc(O)cc2o1	1 (inactive)	0.92	0.92

SMILES	red/green cell ratio (normalised)	normalised cell number [1]	normalised cell number [2]
CC1CCCC(O)/C=C/C(O)C(=O)c2c(O)cc(O)cc2CC(=O)O1 (stereo not given)	1.11 (inactive)	0.89	0.99
COc1c(N2CC[C@@H](CN)C2)c(F)cc2c(=O)c(C(=O)O)cn(Cc3ccc(-c4ccccc4)cc3)c12	1.14 (inactive)	0.86	0.98
COC1C(O)C(O)C(O)[C@@H](O)C1O (stereo not given in full)	1.11 (inactive)	0.95	1.05
C[C@@H]1C[C@H](O)[C@@H](O)CO1	0.94 (inactive)	1.12	1.05
COc1ccc(-c2coc3cc(OC)ccc3c2=O)cc1	0.82 (inactive)	1.34	1.09
CC(C)CCCC(C)C1CCC2C3CC[C@H]4CCCC[C@]4(C)C3CC[C@]12C (stereo not given in full)	0.9 (inactive)	1.1	0.99
C#C[C@]1(O)CCC2C3CCC4=CC(=O)CC[C@@H]4C3CCC21CC (stereo not given in full)	1.14 (inactive)	1.07	1.21
COc1cc(N)cc(OC)c1	0.94 (inactive)	0.97	0.91
COC(=O)CCC(C)C1CCC2C3CC[C@@H]4C[C@H](O)CC[C@]4(C)C3C[C@H](O)[C@]12C (stereo not given in full)	0.9 (inactive)	1.05	0.94
CC1=C(/C=C/C(C)=C/C=C/C(C)=C/C=C/C=C(C)/C=C/C=C(C)/C=C/C2=C(C)C(=O)C(O)CC2(C)C)C(C)(C)CC(O)C1=O (stereo not given)	1.11 (inactive)	0.97	1.08
Cc1ccc(S(=O)(=O)O[C@H]2CCOC2=O)cc1	0.92 (inactive)	1.16	1.06
CC1(C)C[C@@H]2C(=O)CC[C@@H]3O[C@]3(C)CC[C@H]21	0.92 (inactive)	0.93	0.85
O=c1cc(-c2ccccc2)oc2cc(O)ccc12	0.8 (inactive)	1.2	0.97
CC(C)(O)CC[C@@H](O)[C@](C)(O)C1CC[C@@]2(O)C3=CC(=O)C4C[C@@H](O)[C@@H](O)C[C@]4(C)C3CC[C@]12C (stereo not given in full)	0.93 (inactive)	0.94	0.88
O=c1c(O)cc([C@H]2Oc3cc(O)cc(O)c3C[C@H]2O)cc2c([C@H]3Oc4cc(O)cc(O)c4C[C@@H]3O)cc(O)c(O)c12	0.92 (inactive)	1.03	0.95
CC[C@@H](C)CC(=O)N1C(=S)O[C@@H]2Cc3ccccc3[C@@H]21	0.94 (inactive)	1.12	1.05
OCc1cc(Br)ccc1Cl	1.07 (inactive)	1.07	1.14
CCC(/C=C/[C@@H](C)[C@H]1CCC2C3CC=C4C[C@@H](O)CC[C@]4(C)C3CC[C@@]21C)C(C)C (stereo not given in full)	1.07 (inactive)	1.13	1.2
CC(=O)O[C@H]1CC[C@@]2(C)C(=CCC3C2CC[C@@]2(C)C3CC[C@@H]2C(C)CCCC(C)C)C1 (stereo not given in full)	1.16 (inactive)	0.99	1.15
CC(CC(=O)N1CCOC1=O)N1C(=S)SC[C@H]1c1ccccc1 (stereo not given in full)	0.8 (inactive)	1.08	0.87

SMILES	red/green cell ratio (normalised)	normalised cell number [1]	normalised cell number [2]
Nc1ccc(Oc2ccccc2)cc1	0.95 (inactive)	0.99	0.94
O=C(/C=C/c1ccccc1)O[C@H]1C[C@@H](O)[C@]2(O)C=CO[C@@H](O[C@@H]3O[C@H](CO)[C@@H](O)[C@H](O)[C@H]3O)C12 (stereo not given in full)	1.09 (inactive)	0.87	0.95
CC(C)CCCC(C)C1CCC2C3CC(=O)[C@H]4C[C@@H](O)CC[C@]4(C)C3CC[C@]12C (stereo not given in full)	1.01 (inactive)	1.04	1.05
C=C(C)[C@@H]1CC[C@]2(CO)CC[C@]3(C)[C@H](CCC4[C@@]5(C)CC[C@H](O)C(C)(C)C5CC[C@]43C)C12 (stereo not given in full)	0.84 (inactive)	1.09	0.91
O=C(O)c1cc(O)c2c(c1)[C@@H]([C@@H]1c3cc(C(=O)O)cc(O)c3C(=O)c3c(O[C@H]4O[C@H](CO)[C@@H](O)[C@H](O)[C@H]4O)cccc31)c1cccc(O[C@H]3O[C@H](CO)[C@@H](O)[C@H](O)[C@H]3O)c1C2=O	0.83 (inactive)	1.02	0.84
NCc1ccccc1CC(=O)NC1C(=O)N2C(C(=O)O)=C(CSc3nnnn3CC(=O)O)CSC12 (stereo not given)	0.82 (inactive)	1.19	0.98
C=C1CC[C@@]2(C)[C@H](C)CC[C@H](O)[C@@]2(CCC=C(C)C)[C@@H]1Cc1c[nH]c2ccccc12	0.97 (inactive)	0.88	0.85
COc1c(F)c(F)cc2c(=S)c(C(=O)O)cn(C3CC3)c12	0.91 (inactive)	1.14	1.04
O=C(Cc1ccncc1)c1ccc(F)cc1	1.16 (inactive)	0.82	0.95
C=C1[C@@H](C)C2[C@H](Cc3c[nH]c4ccccc34)NC(=O)[C@]23C(=O)/C=C/[C@H](O)C(=O)/C(C)=C/[C@@H](C)C/C=C/[C@H]3[C@@H]1O (stereo not given in full)	1.13 (inactive)	0.96	1.08
NCC1O[C@@H](OC2C(N)C[C@@H](N)C(O)[C@H]2OC2OC(CO)C(OC3OC(CN)[C@@H](O)C(O)[C@H]3N)C2O)C(N)[C@@H](O)C1O (stereo not given in full)	1.11 (inactive)	0.9	0.99
COC(=O)CCC(=O)NC(=O)Cc1ccccc1	0.93 (inactive)	1.16	1.08
CCC1=CC2CN(C1)Cc1c([nH]c3ccccc13)[C@@](C(=O)OC)(c1cc3c(cc1OC)N(C)[C@H]1[C@@](O)(C(=O)OC)[C@H](OC(C)=O)[C@]4(CC)C=CCN5CC[C@]31[C@@H]54)C2 (stereo not given in full)	1.47 (inactive)	0.13	0.2
C[C@]12CCc3occc3C1CC[C@@]13C[C@@H](CCC12)[C@@](O)(CO)C3 (stereo not given in full)	1.12 (inactive)	0.94	1.06
COc1c(O)cc2c(c1O)C(=O)O[C@@H](C)[C@@H]2O	1 (inactive)	1.01	1.02
O=C(O)CC1OCc2c(O)cccc21 (stereo not given)	0.47 (inactive)	0.95	0.44
COC(=O)c1ccc(C(CC(C)C)NC(C)=O)o1 (stereo not given)	1 (inactive)	1.11	1.12
COC(=O)C1O[C@H](OCc2ccccc2)[C@@H](OC(C)=O)[C@@H](OC(C)=O)C1OC(C)=O (stereo not given in full)	0.86 (inactive)	1.31	1.13
O=C1NCC[C@@H]1Oc1ccc(Oc2cnc3ccc(Cl)cc3n2)cc1	0.74 (inactive)	1.03	0.76
N=c1ccn2c(n1)O[C@@H]1[C@@H](O)[C@H](CO)O[C@@H]12	0.99 (inactive)	0.27	0.27
